Several values for one entry are separate records, joined by “and”; a condition that tells them apart may be missing. Identical values can stand only once. Results filed as inconclusive are left out. The source holds several records for some structures; these can differ, active in one and inactive in another. Activity calls are given as the source filed them. Unless noted, the call rests on the fitted dose curve; in most records, active means well fitted curve in the direction sought with a large enough effect in the repeat runs; inconclusive means weak or mixed curves; inactive means no such curve, though single readings can be large; an effect the other way counts as inactive or inconclusive.
Key:
[1] = qHTS assay to identify aromatase inhibitors - cell viability counter screen (AID 743084);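 further: cells stimulated with testosterone during compound exposure; nearly all actives have a fitted effect of over 55% in size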; further: potency means the concentration at half of the fitted maximal effect
[2] = molecular target: Aryl hydrocarbon receptor (Homo sapiens) (UniProt P35869); assay: qHTS assay to identify small molecule that activate the aryl hydrocarbon receptor (AhR) signaling pathway (AID 743085); further: nearly all actives have a fitted effect of over 15% in size; further: potency means the concentration at half of the fitted maximal effect;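 on activation: HG2L7.5c1 human HepG2 liver cells with stably integrated DRE-driven firefly reporter; series mostly up to about 70 µM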
Procedure, shortened: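 Luminescence (ONE-Glo) from a dioxin-responsive-element luciferase reporter in HG2L7.5c1 HepG2 cells after 24 hr compound exposure at 37C; viability measured by CellTiter-Fluor fluorescence beforehand.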

[3] = qHTS assay to identify small molecule that activate the aryl hydrocarbon receptor (AhR) signaling pathway - cell viability counter screen (AID 743086); further: nearly all actives have a fitted effect of over 45% in size; further: potency means the concentration at half of the fitted maximal effect
Procedure, shortened: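 HepG2-AhR-luc (HG2L7.5c1) cells, 4000/well, were preincubated 5 h at 37C, exposed to compound in qHTS format for 24 hr at 37C, then given CellTiter-Fluor for 30 min; viability was read as fluorescence in the reporter wells.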

[4] = molecular target: Peroxisome proliferator-activated receptor gamma (Homo sapiens) (UniProt P37231); assay: qHTS assay to identify small molecule agonists of the peroxisome proliferator-activated receptor gamma (PPARg) signaling pathway (AID 743094; active means well fitted activation curve with a large enough effect in the signal ratio in the repeat runs, not every such curve was filed as active; the % refers to the signal ratio; further: potency means the concentration at half of the fitted maximal effect)
Procedure, shortened: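 Quantitative HTS agonist mode: stable HEK293H line with UAS-beta-lactamase reporter under PPARg control, 17 h compound exposure at 37C, fluorescence after 1 h FRET substrate loading at room temperature.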

[5] = qHTS assay for small molecule agonists of the antioxidant response element (ARE) signaling pathway (AID 743202; active means well fitted activation curve with a large enough effect in the signal ratio in the repeat runs, not every such curve was filed as active; the % refers to the signal ratio; further: potency means the concentration at half of the fitted maximal effect)
Procedure, shortened: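 Read-out: LiveBLAzer B/G FRET substrate fluorescence after 2 h at room temperature, following 16 h compound treatment at 37 C of HepG2 cells carrying an ARE-driven beta-lactamase reporter.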

[6] = qHTS assay for small molecule agonists of the antioxidant response element (ARE) signaling pathway - cell viability counter screen (AID 743203; calls by dose curve; further: nearly all actives have a fitted effect of over 55% in size; further: potency means the concentration at half of the fitted maximal effect)
Procedure, shortened: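 Seeded at 2,000 cells/well, ARE-bla HepG2 cells were incubated 5 hrs before compound addition. After 16 hrs of treatment at 37C with 5% CO2, CellTiter-Glo reagent was added and luminescence read 30 min later.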

[7] = qHTS assay for small molecule activators of the heat shock response signaling pathway - cell viability counter screen (AID 743209); further: nearly all actives have a fitted effect of over 50% in size
Procedure, shortened: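 First, HSE-bla HeLa cells were seeded at 1500 cells/well and kept overnight at 37 C. Next, compounds were pinned in and incubated 5 h. After the FRET substrate step, CellTiter-Glo was added and luminescence read 30 min later.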

[8] = qHTS assay for small molecule activators of the heat shock response signaling pathway (AID 743210; active means well fitted activation curve with a large enough effect in the signal ratio in the repeat runs, with a control signal flat, not every such curve was filed as active; the % refers to the signal ratio; further: potency means the concentration at half of the fitted maximal effect; on activation: series mostly up to about 63 µM)
Procedure, shortened: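 HSE-bla HeLa cells (beta-lactamase reporter under heat shock response elements) were exposed to compounds for 5 h at 37 C, then loaded with LiveBLAzer B/G FRET substrate for 2.5 h at room temperature before fluorescence reading.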

[9] = qHTS assay to identify small molecule antagonists of the peroxisome proliferator-activated receptor gamma (PPARg) signaling pathway - cell viability counter screen (AID 743194); further: nearly all actives have a fitted effect of over 55% in size; further: potency means the concentration at half of the fitted maximal effect
Procedure, shortened: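 PPARg-UAS-bla HEK293H cells were plated, rested 5 h at 37 C, then treated with compounds plus rosiglitazone (50 nM final) for 17 h at 37 C; viability was then read by CellTiter-Glo luminescence after 30 min at room temperature.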

[10] = molecular target: Peroxisome proliferator-activated receptor gamma (Homo sapiens) (UniProt P37231); assay: qHTS assay to identify small molecule antagonists of the peroxisome proliferator-activated receptor gamma (PPARg) signaling pathway (AID 743191; calls by dose curve; further: nearly all actives have a fitted effect of over 30% in size; further: potency means the concentration at half of the fitted maximal effect)
Procedure, shortened: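 GeneBLAzer PPARg UAS-bla HEK293H cells carrying a UAS-driven beta-lactamase reporter were plated at 3000 cells/well, preincubated 5 h at 37C, then given compound for 17 h at 37C; LiveBLAzer B/G FRET substrate was read after 1 h at room temperature.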

Measured: Potency

Chain of Aryl hydrocarbon receptor (Homo sapiens) (P35869 whole entry, looked up): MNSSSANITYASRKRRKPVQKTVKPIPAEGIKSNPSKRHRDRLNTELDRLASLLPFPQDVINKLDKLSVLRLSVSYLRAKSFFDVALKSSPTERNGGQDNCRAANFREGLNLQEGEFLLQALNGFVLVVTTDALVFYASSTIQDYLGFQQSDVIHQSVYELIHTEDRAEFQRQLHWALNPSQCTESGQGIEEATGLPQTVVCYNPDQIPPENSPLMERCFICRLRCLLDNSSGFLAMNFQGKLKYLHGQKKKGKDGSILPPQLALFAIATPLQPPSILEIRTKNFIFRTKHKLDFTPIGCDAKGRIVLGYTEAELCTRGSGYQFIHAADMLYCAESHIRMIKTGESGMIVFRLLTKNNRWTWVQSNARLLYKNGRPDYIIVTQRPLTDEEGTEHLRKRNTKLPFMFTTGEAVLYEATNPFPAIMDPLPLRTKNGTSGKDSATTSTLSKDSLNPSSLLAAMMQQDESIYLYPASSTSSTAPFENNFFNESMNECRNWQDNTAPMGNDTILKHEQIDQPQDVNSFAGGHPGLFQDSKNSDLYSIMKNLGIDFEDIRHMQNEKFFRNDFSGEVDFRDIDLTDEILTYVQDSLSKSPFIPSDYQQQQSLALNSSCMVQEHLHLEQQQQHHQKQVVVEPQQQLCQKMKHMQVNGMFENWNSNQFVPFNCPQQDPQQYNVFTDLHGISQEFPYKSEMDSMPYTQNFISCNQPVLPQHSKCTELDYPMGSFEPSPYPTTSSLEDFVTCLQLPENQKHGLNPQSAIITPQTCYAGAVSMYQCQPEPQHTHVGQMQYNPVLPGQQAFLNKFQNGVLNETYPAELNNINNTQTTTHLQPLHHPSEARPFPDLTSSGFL
Chain of Peroxisome proliferator-activated receptor gamma (Homo sapiens) (P37231 whole entry, looked up): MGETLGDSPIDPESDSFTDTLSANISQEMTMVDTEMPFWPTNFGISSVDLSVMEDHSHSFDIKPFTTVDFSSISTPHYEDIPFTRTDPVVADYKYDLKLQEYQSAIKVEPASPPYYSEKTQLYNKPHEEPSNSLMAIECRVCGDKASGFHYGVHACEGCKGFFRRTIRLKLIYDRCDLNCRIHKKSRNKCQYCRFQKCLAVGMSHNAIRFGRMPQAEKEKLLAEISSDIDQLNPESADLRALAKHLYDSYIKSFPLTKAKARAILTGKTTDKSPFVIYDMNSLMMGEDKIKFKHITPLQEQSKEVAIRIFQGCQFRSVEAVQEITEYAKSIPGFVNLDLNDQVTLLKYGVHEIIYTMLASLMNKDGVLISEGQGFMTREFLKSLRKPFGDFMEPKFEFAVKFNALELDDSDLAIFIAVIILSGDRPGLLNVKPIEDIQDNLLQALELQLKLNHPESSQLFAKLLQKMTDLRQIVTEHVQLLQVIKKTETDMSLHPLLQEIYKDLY

CC(=O)O[C@]1(C(C)=O)CC[C@H]2[C@@H]3C=C(Cl)C4=CC(=O)[C@@H]5C[C@@H]5[C@]4(C)[C@H]3CC[C@@]21C
active: [5] 30.6 µM
not listed: [9] | [10]
inactive: all other assays above

Nc1ncnc2nc[nH]c12
not listed: [6] | [10]
inactive: all other assays above

O=C(Nc1ccc(Cl)cc1)Nc1ccc(Cl)c(Cl)c1
active: [1] 19.2 µM and 30.6 µM | [2] 2.16 µM and 2.73 µM | [9] 4.34 µM and 4.9 µM and 6.68 µM | [6] 2.42 µM and 2.73 µM and 10.6 µM
inactive: [3] | [4] | [7] | [8]

c1ccc(Nc2ccccc2)cc1
not listed: [9]
inactive: all other assays above

C#C[C@]1(O)CC[C@H]2[C@@H]3CCC4=Cc5oncc5C[C@]4(C)[C@H]3CC[C@@]21C
inactive: [1] | [2] | [3] | [4] | [8]
active: [9] 54.9 µM

c1ccncc1
not listed: [10]
inactive: all other assays above

NNc1ccc(C(=O)O)cc1
not listed: [9]
inactive: all other assays above

C[C@]12CC[C@H]3[C@@H](CCC4=CC(=O)CC[C@@]43C)[C@@H]1CC[C@@H]2C(=O)CO
not listed: [5] | [9] | [10]
inactive: all other assays above

O=CCc1ccccc1
not listed: [5] | [9] | [10]
inactive: all other assays above

CC(C(=O)O)c1cccc(C(=O)c2ccccc2)c1 (stereo not given)
not listed: [9]
inactive: all other assays above

Nc1ccccc1N
active: [2] 27.9 µM and 19.8 µM | [3] 19.8 µM | [5] 0.788 µM
not listed: [9] | [10]
inactive: all other assays above

CC(C)(C)NC(=O)[C@H]1CC[C@H]2[C@@H]3CC[C@H]4NC(=O)C=C[C@]4(C)[C@H]3CC[C@]12C
active: [5] 53.9 µM
not listed: [10]
inactive: all other assays above

CC(CCC(=O)O)(c1ccc(O)cc1)c1ccc(O)cc1
not listed: [9]
inactive: all other assays above

COc1ccc(OC)c(C(O)CNC(=O)CN)c1 (stereo not given)
not listed: [9]
inactive: all other assays above

S=C(NC1CCCCC1)NC1CCCCC1
inactive and 17.2 µM (active): [3]
active: [5] 34.4 µM | [8] 9.23 µM and 13.8 µM
not listed: [7] | [9]
inactive: all other assays above

CCOC(=O)C(C#N)=C(c1ccccc1)c1ccccc1
49 µM (active) and inactive: [10]
not listed: [5] | [9]
inactive: all other assays above

O=c1oc(=O)c2cc3c(=O)oc(=O)c3cc12
active: [5] 2.73 µM
not listed: [9]
inactive: all other assays above

CCC(C)c1ccccc1O (stereo not given)
not listed: [9]
inactive: all other assays above

CC(C)Oc1ccc2c(=O)c(-c3ccccc3)coc2c1
active: [2] 2.11 µM and 4.73 µM
not listed: [5] | [9]
inactive: all other assays above

OC1CCCCCCCCCCC1
not listed: [9]
inactive: all other assays above

CC(=O)CC/C=C(\C)CCC=C(C)C
not listed: [9]
inactive: all other assays above

CCCC(=O)O
not listed: [9] | [10]
inactive: all other assays above

CC(C)=CCCC(C)CCO (stereo not given)
not listed: [9] | [10]
inactive: all other assays above

O=S(=O)(O)c1ccc(O)cc1
not listed: [9]
inactive: all other assays above

c1ccc2cc(Nc3ccc(Nc4ccc5ccccc5c4)cc3)ccc2c1
active: [2] 30.8 µM and 30.6 µM | [4] 22 µM
not listed: [10]
inactive: all other assays above

Cc1c(OCC(F)(F)F)ccnc1CS(=O)c1nc2ccccc2[nH]1 (stereo not given)
active: [2] 4.22 µM and 19.3 µM | [5] 8.41 µM
not listed: [8] | [9]
inactive: all other assays above

C#C[C@]1(O)CC[C@H]2[C@@H]3CCc4cc(OC)ccc4[C@H]3CC[C@@]21C
not listed: [5] | [10]
inactive: all other assays above

Clc1nc(Cl)c(Cl)c(Cl)c1Cl
active: [5] 7.74 µM
not listed: [9]
inactive: all other assays above

C[Si](C)(C)O[Si](C)(C)C
not listed: [9]
inactive: all other assays above

COC(C)COC(C)COC(C)CO (stereo not given)
not listed: [9]
inactive: all other assays above

CC(C)=CCC/C(C)=C\CO
not listed: [8] | [9] | [10]
inactive: all other assays above

O=C(/C=C/c1ccccc1)OCc1ccccc1
not listed: [5] | [10]
inactive: all other assays above

CC(=O)c1ccccn1
not listed: [9]
inactive: all other assays above

Nc1ccc(S(=O)(=O)Nc2cnc3ccccc3n2)cc1
not listed: [9]
inactive: all other assays above

CCCCC/C=C/C=C/C=O
inactive: [1] | [2] | [3] | [6] | [7]

Nc1ncn([C@@H]2O[C@H](CO)[C@@H](O)[C@H]2O)c(=O)n1
active: [3] 5.31 µM | [5] 1.54 µM and 2.66 µM
inactive: [2] | [10] | [6] | [7] | [8]

c1ccc2c(c1)Oc1ccccc1S2
inactive: [1] | [3] | [5] | [6] | [7] | [8]

CN(C)C(=N)N=C(N)N
inactive: [1] | [3] | [9] | [5] | [6] | [7]

O=C1OC2(c3cc(Br)c(O)c(Br)c3Oc3c2cc(Br)c(O)c3Br)c2c(Cl)c(Cl)c(Cl)c(Cl)c21
active: [1] 4.86 µM and 8.31 µM | [3] 9.7 µM and 5.88 µM
inactive: [2] | [9] | [5] | [6] | [7]

CCCc1c(OCCCCc2nn[nH]n2)ccc(C(C)=O)c1O
active: [4] 2.19 µM | [10] 8.71 µM
not listed: [2] | [5]
inactive: all other assays above

CN(C)CCN(Cc1cccs1)c1ccccn1
not listed: [1] | [2] | [9]
inactive: all other assays above

c1cc(N(CC2CO2)CC2CO2)ccc1OCC1CO1 (stereo not given)
inactive: [2] | [6]
active: [1] 27.3 µM | [5] 27.3 µM and 19.3 µM

CC(C)CC(C)(O)C#CC(C)(O)CC(C)C (stereo not given)
not listed: [4] | [9] | [10]
inactive: all other assays above

C[C@]12CCC(=O)C=C1CC[C@@H]1[C@@H]2C(=O)C[C@@]2(C)[C@H]1CC[C@]2(O)C(=O)CO
not listed: [4] | [9] | [10]
inactive: all other assays above

Cc1cc2nc3c(=O)[nH]c(=O)nc-3n(C[C@H](O)[C@H](O)[C@H](O)CO)c2cc1C
inactive: [6] | [7] | [8]

O=C(COc1ccc(Cl)cc1)N1CCN(Cc2ccc3c(c2)OCO3)CC1
active: [5] 15.4 µM and 29.8 µM
not listed: [4] | [9] | [10]
inactive: all other assays above

COc1cc([C@@H]2c3cc4c(cc3[C@H](O)[C@H]3COC(=O)[C@H]23)OCO4)cc(OC)c1OC
inactive: [1] | [3] | [10] | [6] | [7] | [8]

CCCCc1oc2ccccc2c1C(=O)c1cc(I)c(OCCN(CC)CC)c(I)c1
active: [6] 34.6 µM
inactive and 43.6 µM (active): [1]
inactive: [3] | [7]

CN(C)CCC=C1c2ccccc2CCc2ccccc21
active: [3] 48.6 µM
not listed: [4] | [5] | [9]
inactive: all other assays above

Oc1ccc(O)cc1
inactive: [3] | [6] | [7] | [8]
inactive and 54.2 µM (active): [1]

C=C(C)C1CC=C(C)CC1 (stereo not given)
not listed: [4] | [10]
inactive: all other assays above

COC(=O)CCC(=O)OC
not listed: [2] | [8] | [9]
inactive: all other assays above

COC(=O)C1=C(C)NC(C)=C(C(=O)OCCN(C)Cc2ccccc2)C1c1cccc([N+](=O)[O-])c1 (stereo not given)
inactive: [2] | [7]
active: [1] 21.1 µM and 54.2 µM | [9] 24.4 µM and 33.5 µM | [6] 24.2 µM and 26.6 µM

CC(C)OC(=O)C(C)(C)Oc1ccc(C(=O)c2ccc(Cl)cc2)cc1
inactive: [2] | [3] | [9] | [6] | [7] | [8]

COc1c(Cl)c(Cl)c(Cl)c(Cl)c1Cl
not listed: [4] | [10]
inactive: all other assays above
